Screens deposited in PubChem by National Center for Advancing Translational Sciences (NCATS).
SMN2 splice enh = qHTS Assay for Enhancers of SMN2 Splice Variant Expression. HEK293 SMN2-luciferase splicing reporter, luminescence, 30-36 h. Potency, µM (series often up to 46.1 µM), without a hit: at the top dose activity change, positive = activation, actives largely listed as activators. 2.8% of 210,000 active; also: % of control where 0% means no effect; nearly all actives have a fitted effect of over 55% in size
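qHTS luciferase splicing reporter: luminescence rises when SMN2 exon 7 is included in transfected HEK293 cells. Compound exposure lasted 30-36 h at 37C, with 4.5 mM final sodium butyrate as control, followed by a ONE-Glo read.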
ELG1 genotoxic = qHTS screen for small molecules that induce genotoxicity in human embryonic kidney (HEK293T) cells expressing luciferase-tagged ELG1; HEK293T ELG1-luciferase reporter, luminescence, 16 h; Potency, µM (series often up to 46 µM), without a hit: top-dose activity change, positive = activation, actives largely listed as activators; 1.3% of 330,000 active; also: % of control where 0% means no effect; nearly all actives have a fitted effect of over 60% in size
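16 hr compound incubation (37 °C, 5% CO2) of HEK293T cells carrying luciferase-tagged ELG1; luciferase then measured by ONE-Glo luminescence after 30 min at RT.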
FLuc counter = qHTS profiling assay for firefly luciferase inhibitor/activator using purifed enzyme and Km concentrations of substrates (counterscreen for miR-21 project). purified FLuc, Km substrates, luminescence inhibition. Potency, µM (highest dose often 57.5 µM), for the others: top-dose activity change, negative = inhibition, hits mostly inhibitors. 6.9% of 360,000 active. AID 588342, 2011;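 also: plate controls were vehicle for no effect and reference inhibitor for full effect; nearly all actives have a fitted effect of over 55% in size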
Target sequence (P08659 whole entry, looked up): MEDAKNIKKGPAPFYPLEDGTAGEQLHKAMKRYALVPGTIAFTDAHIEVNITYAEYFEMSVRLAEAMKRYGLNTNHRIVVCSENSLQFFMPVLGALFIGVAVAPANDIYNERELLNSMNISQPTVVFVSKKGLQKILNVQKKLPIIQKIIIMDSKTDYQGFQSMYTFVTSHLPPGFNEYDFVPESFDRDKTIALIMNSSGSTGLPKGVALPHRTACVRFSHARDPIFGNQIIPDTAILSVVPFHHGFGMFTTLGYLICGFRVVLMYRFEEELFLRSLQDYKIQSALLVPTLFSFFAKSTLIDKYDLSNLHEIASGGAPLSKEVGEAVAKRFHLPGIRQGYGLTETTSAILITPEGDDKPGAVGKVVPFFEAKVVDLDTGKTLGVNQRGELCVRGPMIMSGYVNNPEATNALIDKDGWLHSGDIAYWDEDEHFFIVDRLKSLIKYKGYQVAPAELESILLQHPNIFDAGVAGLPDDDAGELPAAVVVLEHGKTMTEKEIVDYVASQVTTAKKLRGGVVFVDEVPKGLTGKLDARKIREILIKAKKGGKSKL
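Biochemical qHTS of compounds, final roughly 60 µM downward over six points, against 10 nM purified firefly luciferase using Km concentrations of substrates (10 uM D-luciferin, 10 uM ATP) in Tris acetate pH 7.5 buffer; luminescence output.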
NPC1 prom act = qHTS Assay for NPC1 Promoter Activators; Huh7 NPC1 promoter luciferase reporter, 24 h; Potency, µM (series often up to 9.22 µM), for inactives: top-dose activation, actives largely listed as activators; 2.4% of 320,000 active; also: % of control where 0% means no effect; nearly all actives have a fitted effect of over 60% in size
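Stably transfected Huh7 (NPC1 promoter→luciferase), 1500 cells/well in Opti-MEM + 10% FBS, 2 h settle, then compound 24 h at 37 °C. Luminescence after 10 min with Amplite reagent.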
Rab9 prom act = qHTS Assay for Rab9 Promoter Activators. Huh7 Rab9 promoter-luciferase reporter, luminescence, 24 h. 2.8% of 320,000 active. AID 485297, 2010. Potency, µM (titrated, usually from 9.22 µM), inactives show top-dose activation, negative = inhibition, most hits filed as activators; also: % of control where 0% means no effect; nearly all actives have a fitted effect of over 60% in size
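Huh7 cells stably carrying Rab9 promoter–luciferase reporter, plated 1500 cells/well, compound added after 2 h and incubated 24 h at 37 °C; luciferase luminescence then read after 10 min with detection reagent.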
The depositor's hits bear a star; ? = inconclusive; nt = no result given; [ ] = dose if it differs, or a comment. Rows were chosen to be rich in hits. Some 7.4% of all compounds tested hit in one or more screens of this group. Calls follow the shape of the dose curve; as a rule, active = well fitted curve in the direction sought with a large enough effect; inconclusive = small, poorly fitted or top-dose-only effect, or another doubt; inactive = no such curve, though single readings can be large; an effect the other way counts as inactive or inconclusive. Potency is read from the fitted curve at half-maximal effect.

SMILES	SMN2 splice enh	ELG1 genotoxic	FLuc counter	NPC1 prom act	Rab9 prom act
O=C(c1ccccc1)n1nc(-c2ccco2)nc1NCc1ccccc1Cl	7%	nt	-9%	nt	nt
CCN(CC)C(=S)Oc1ccc(Cl)cc1Cl	nt	-3%	1%	-1%	12%
CCCCN(C)CCNC(=O)CCn1nc(-c2ccc(C)cc2)ccc1=O	nt	-3%	-2%	1%	2%
O=C(NNC(=O)c1cc(-c2ccccc2)nc2ccccc12)Nc1cccc(Cl)c1	-16%	-21%	?	-2%	0%
Cc1[nH]n(-c2ccccc2)c(=O)c1N=Nc1ccc(C(=O)O)cc1	nt	12%	7.6µM*	23%	28%
CCOc1ccccc1Oc1coc2cc(O)ccc2c1=O	2%	4%	-11%	15%	15%
COC(=O)c1ccccc1NC(=O)CSc1nc2nc(C)cc(C)n2n1	-9%	nt	-8%	nt	nt
O=C(Nc1ccc(Br)cc1)c1cc([N+](=O)[O-])cc([N+](=O)[O-])c1	nt	-15%	2%	-1%	5%
O=C(Nc1nn[nH]n1)c1nc(-c2ccccc2)cc(=O)[nH]1	-4%[9.22 µM]	nt	nt	nt	nt
CCC(=O)Nc1ccc2nc(SCc3ccccc3)sc2c1	nt	nt	15µM*	nt	nt
CCC[C@H]1NC(=O)[C@H](C)N(C)C(=O)C(C)(C)C(=O)C(C)NC(=O)[C@H](Cc2ccc(OC)cc2)N(C)C(=O)[C@H](C(C)C)N(C)C(=O)CNC(=O)[C@H](CC(C)C)N(C)C(=O)CNC(=O)[C@H]([C@@H](C)CC)OC(=O)[C@H]1C (stereo partly drawn)	nt	0%	nt	nt	nt
Cc1nc(SCC(=O)Nc2ccccc2Cl)oc1C	nt	-1%	1%	-1%	0%
Cc1ccc2nc(-c3ccc(NC(=O)COC(=O)c4ccc(Br)o4)cc3)sc2c1	0.5µM*	1.2µM*	3.4µM*	0.79µM*	0.4µM*
Cc1nc(Nc2ccc(Cl)cc2Cl)sc1C(=O)Nc1ccccc1	-12%	-1%	17µM*	-2%	4%
Cc1ccc(NC(=O)Cn2cc3c(n2)CCCCC3)cc1	8%	nt	-6%	nt	nt
Cc1cc(/C=N\NC(=O)COc2cccc3cccnc23)c(C)n1-c1ccc(Br)cc1	-45%	-2%	4.8µM*	-4%	0%
Cc1cc(C)cc(OC(=O)c2cc(-c3ccc4c(c3)OCCO4)on2)c1	nt	nt	-29%	nt	nt
CC1(C)CC(=O)C2=C(C1)Nc1ccccc1N=C2	?	11%	6.7µM*	-1%	-3%
COCCNC(=S)N/N=C1\CC(C)CC(C)(C)C1 (stereo not drawn)	-6%	-3%	0%	-2%	1%
CCOc1ccccc1C(=O)N/N=C/c1c[nH]c2ccccc12	-4%	0%	?	-9%	0%
CCCc1cc(-c2n[nH]c(C)c2-c2ccc(C(=O)OCC)o2)c(O)cc1O	-17%	-12%	-2%	-4%	1%
Cc1[nH]c2ccccc2c1N=Nc1cccc(C(=O)O)c1	13µM*	19%	11µM*	3.2µM*	2.2µM*
CC(=O)c1ccc(NC(=O)CSc2nnc(NC(=O)c3ccco3)s2)cc1	nt	?	2.4µM*	?	?
O=C1c2ccccc2CCC12N=NCC2c1ccc(Cl)cc1 (stereo not drawn)	-13%	0%	21µM*	-4%	7%
Cc1ccccc1C(=O)Nc1ccc(N2CCCC2)cc1	nt	1%	9.5µM*	?	?
SMILES	SMN2 splice enh	ELG1 genotoxic	FLuc counter	NPC1 prom act	Rab9 prom act
O=C(COc1ccc(Cl)cc1Cl)NNC(=O)c1cccnc1	nt	15%	5.4µM*	5%	9%
CC1(C)CC(=O)c2c(O)cc(OCc3ccc(Br)cc3)cc2O1	?	2.6µM*	3µM*	2.5µM*	2.8µM*
Cc1nc2nc(SCc3ccccc3)[nH]n2c(=O)c1CCC(C)C	nt	1%	-2%	-3%	-1%
C(=N\N1CCOCC1)/c1cn(-c2ccccc2)nc1-c1ccccc1	23%	-1%	24µM*	12%	6%
Clc1cnc(N/N=C/c2ccncc2)c(Cl)c1	nt	?	?	20%	23%
CCOc1ccc2nc(SC3CC(=O)N(c4ccc(C)cc4)C3=O)sc2c1 (stereo not drawn)	-92%	-1%	4%	2%	-5%
CCCOc1cccc(-c2nc3ccccc3c(=O)o2)c1	nt	?	8.5µM*	8%	26%
CCCc1cc(=O)oc2cc(OCC(=O)Nc3ccccn3)ccc12	nt	21µM*	15µM*	3.5µM*	?
Cc1ccc(C)c(NC(=O)Nc2cccc(-c3cn4cccnc4n3)c2)c1	-4%	nt	-3%	nt	nt
O=C(CCCC(=O)c1ccc(O)cc1)c1ccc(O)cc1	nt	4.6µM*	2.4µM*	3.5µM*	?
N=C(N)c1ccc(-c2ccc(-c3ccc(C(=N)N)cc3)o2)cc1	-2%[9.22 µM]	nt	nt	nt	nt
COc1ccc(-c2nnc(CSc3ncnc4sc5c(c34)CCC5)o2)cc1OC	-4%	23µM*	11%	-2%	-3%
Cc1ccc2nc3sc(C(=O)NCc4ccco4)c(N)c3cc2c1	4.5µM*	9.2µM*	0.85µM*	?	2µM*
COc1cccc(-c2csc(N3CCC(C(N)=O)CC3)n2)c1	nt	nt	17µM*	nt	nt
Cc1ccccc1-c1nc(-c2ccc(NC(=O)c3cccs3)cc2)no1	-8%	2%	13µM*	?	4µM*
COc1ccc(OCc2cc(C(=O)NC(C)c3cnn(C)c3)no2)c(Cl)c1 (stereo not drawn)	nt	?	13µM*	?	?
Cc1ncc(COP(=O)(O)O)c(C)c1O	-1%[9.22 µM]	nt	nt	nt	nt
CC1CC(C)CN(C(=S)SCc2nc(N)nc(Nc3ccccc3)n2)C1 (stereo not drawn)	nt	-3%	-6%	1%	-5%
COc1ccc(-c2cc(C)no2)cc1S(=O)(=O)NC1CCC(C)CC1 (stereo not drawn)	nt	nt	6%	nt	nt
Cc1ccc(C(=O)Nc2cc(C(C)C)c(O)c(C(C)C)c2)cc1	11%	-7%	24µM*	1%	0%
O=C(O)c1cc(-c2ccc(-c3ccc(-c4cc(C(=O)O)c5cc(Cl)ccc5n4)cc3)cc2)nc2ccc(Cl)cc12	-11%[9.22 µM]	nt	nt	nt	nt
Cc1cccc2cc3c(nc12)-c1ccccc1C3=O	nt	?	15µM*	1%	3%
Cc1cccc(C(=O)Nc2nnc(S(=O)(=O)N(C)Cc3ccco3)s2)c1	nt	0%	?	-4%	3%
COc1cccc(C(=O)/C=C/c2ccc(N3CCCCC3)c([N+](=O)[O-])c2)c1	-20%	11%	8.5µM*	-1%	-2%
